Autofluor counter – flagged as autofluorescent in microsphere protease counterscreen; compound autofluorescence counterscreen, microsphere flow cytometry; active compounds read high; fluorescence intensity (test concentration not listed); 360,000 compounds, 3.1% hits; AID 624483; in the data active means fluorescence intensity above about 16000; inconclusive means no clear call, values can overlap the other calls
Vc quorum ag – induces V. cholerae light production without autoinducers; V. cholerae BH1578 lux reporter, luminescence, 6 h; activation, % at 18.7 µM; 350,000 compounds, 0.16% hits; AID 588436; in the data active means activation mostly above about 9.7%, no sharp cut-off; inconclusive means no clear call, values can overlap the other calls; inactive means mostly below about 3.7%
BoNT-F LC inh – inhibitors of Botulinum neurotoxin F light chain protease | Multiplex microsphere protease cleavage assay, flow cytometry | AID 588497 | inhibition, % at 10 µM | 360,000 compounds, 0.22% hits; in the data active means inhibition above about 35%, passing the limit was not always enough; inconclusive means no clear call, values can overlap the other calls; further: plate controls were buffer without enzyme for full effect and enzyme alone for no effect
BoNT A protease – BoNT A light chain protease inhibition; inhibition, % at 10 µM; multiplex microsphere protease substrate cleavage, flow cytometry; 360,000 compounds, 0.17% hits; further: plate controls were buffer without enzyme for full effect and enzyme alone for no effect
Anthrax LF inh2 – inhibitors of Bacillus anthracis lethal factor protease; AID 588501; 360,000 compounds, 0.12% hits; inhibition, % at 10 µM; multiplex microsphere protease cleavage assay, LF; P15917; further: plate controls were buffer without enzyme for full effect and enzyme alone for no effect
Target sequence (P15917 whole entry, looked up): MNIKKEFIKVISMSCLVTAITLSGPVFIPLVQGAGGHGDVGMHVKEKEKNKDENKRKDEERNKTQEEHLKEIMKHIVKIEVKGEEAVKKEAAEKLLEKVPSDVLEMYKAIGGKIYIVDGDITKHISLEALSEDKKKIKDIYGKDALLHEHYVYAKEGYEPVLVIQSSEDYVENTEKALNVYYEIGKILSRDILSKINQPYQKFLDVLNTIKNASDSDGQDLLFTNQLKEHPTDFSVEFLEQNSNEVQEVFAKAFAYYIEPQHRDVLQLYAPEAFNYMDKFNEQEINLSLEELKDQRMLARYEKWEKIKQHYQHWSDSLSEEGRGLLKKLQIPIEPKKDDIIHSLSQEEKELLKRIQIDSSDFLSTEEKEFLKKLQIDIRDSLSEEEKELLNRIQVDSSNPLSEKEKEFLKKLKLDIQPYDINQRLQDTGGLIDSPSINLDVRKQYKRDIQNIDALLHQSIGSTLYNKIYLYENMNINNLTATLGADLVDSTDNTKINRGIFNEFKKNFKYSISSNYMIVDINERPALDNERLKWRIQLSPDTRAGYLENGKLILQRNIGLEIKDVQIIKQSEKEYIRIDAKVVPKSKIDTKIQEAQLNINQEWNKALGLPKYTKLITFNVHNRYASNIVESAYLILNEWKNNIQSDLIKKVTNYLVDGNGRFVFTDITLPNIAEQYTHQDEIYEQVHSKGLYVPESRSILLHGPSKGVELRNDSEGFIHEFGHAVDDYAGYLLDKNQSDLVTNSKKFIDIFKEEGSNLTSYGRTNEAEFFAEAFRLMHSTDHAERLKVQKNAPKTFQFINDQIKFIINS
BJeLR viability – BJeLR cell viability loss. BJeLR (HRASV12) viability, CellTiter-Glo ATP luminescence, 48 h. inhibition, % (no concentration beside the values). 300,000 compounds, 0.17% hits; in the data active means inhibition above about 50%; inconclusive means no clear call, values can overlap the other calls
Numbers without * were called inactive. Sampled rows, rich in hits. Any-hit rate of the full collection: about 3.7%. Unless noted, no stated cut-off is given here; in the data, active means inhibition above about 30%; inconclusive means no clear call, values can overlap the other calls; inactive means below that.

What do the screens show for `Cc1cc(-c2c(C(=O)N3CCOCC3)c(C)nn2-c2cccc(C(F)(F)F)c2)no1`?
Autofluor counter: 4002; Vc quorum ag: 0; BoNT-F LC inh: inconclusive; BoNT A protease: inconclusive; Anthrax LF inh2: 2; BJeLR viability: -11

Results for COc1cc(-c2nn3c(Cc4ccccc4)nnc3s2)cc(OC)c1OC ?
Autofluor counter: 22616*; Vc quorum ag: inactive; BoNT-F LC inh: 3; BoNT A protease: 2; Anthrax LF inh2: -6; BJeLR viability: -2

What do the screens show for `CCN(CC)CCN1C(=O)c2ccccc2NC1c1ccc(C)cc1` (configuration not stated)?
Autofluor counter: 23099*; Vc quorum ag: inactive; BoNT-F LC inh: 2; BoNT A protease: inconclusive; Anthrax LF inh2: -4; BJeLR viability: 12

Results for N#CCC(=O)NCC1(c2ccccc2)CCCC1 ?
Autofluor counter: 2811; Vc quorum ag: 25*; BoNT-F LC inh: -7; BoNT A protease: 0; Anthrax LF inh2: 1; BJeLR viability: -7

What do the screens show for `CCOC(=O)NC(Nc1nc2ccccc2s1)(C(=O)OCC)C(F)(F)F` (configuration not stated)?
Autofluor counter: 25071*; Vc quorum ag: inactive; BoNT-F LC inh: -8; BoNT A protease: -6; Anthrax LF inh2: -3; BJeLR viability: 2

How did CN1CCN(c2nc(N(C)C)oc(=O)c2C#N)CC1 do in these assays?
Autofluor counter: 22716*; Vc quorum ag: 3; BoNT-F LC inh: 1; BoNT A protease: -1; Anthrax LF inh2: -1; BJeLR viability: 5

What do the screens show for `C/C(=N\Nc1nc(N)cc(Cl)n1)c1cccc(N)c1`?
Autofluor counter: 2354; Vc quorum ag: 1; BoNT-F LC inh: 4; BoNT A protease: 0; Anthrax LF inh2: -1; BJeLR viability: -4

What do the screens show for `Cc1ccc2nc(N3CCN(C(=O)c4ccc(F)cc4)CC3)c(C#N)cc2c1`?
Autofluor counter: 4690; Vc quorum ag: 2; BoNT-F LC inh: 0; BoNT A protease: 5; Anthrax LF inh2: 0; BJeLR viability: 1

What do the screens show for `Cc1ccccc1-c1nc(CN2CCC(C(=O)NCCCN3CCOCC3)CC2)c(C)o1`?
Autofluor counter: 26327*; Vc quorum ag: inactive; BoNT-F LC inh: -5; BoNT A protease: inconclusive; Anthrax LF inh2: -3; BJeLR viability: 0

What do the screens show for `Cc1c(Cl)cccc1NC(=O)CN1CCC(C(O)(c2ccccc2)c2ccccc2)CC1`?
Autofluor counter: 21085*; Vc quorum ag: 0; BoNT-F LC inh: -7; BoNT A protease: -4; Anthrax LF inh2: 1; BJeLR viability: 1

Results for COc1ccccc1Cc1noc(COc2cccc(C)c2C)n1 ?
Autofluor counter: 16962*; Vc quorum ag: -4; BoNT-F LC inh: -10; BoNT A protease: -2; Anthrax LF inh2: -1; BJeLR viability: -6

What do the screens show for `Cn1c(SCC(=O)NNC(=O)Cc2ccccc2)nnc1-c1ccccc1`?
Autofluor counter: 2567; Vc quorum ag: 31*; BoNT-F LC inh: -3; BoNT A protease: 0; Anthrax LF inh2: 1; BJeLR viability: 2

How did O=C(NCC(c1ccco1)N1CCCC1)c1cc2cc(Cl)ccc2o1 (configuration not stated) do in these assays?
Autofluor counter: inconclusive; Vc quorum ag: inactive; BoNT-F LC inh: 3; BoNT A protease: 6; Anthrax LF inh2: -4

What do the screens show for `OCCNc1ncnc2c1ncn2[C@H]1CN(Cc2ccc3c(c2)OCO3)C[C@@H](CO)O1`?
Autofluor counter: 4280; Vc quorum ag: -1; BoNT-F LC inh: 6; BoNT A protease: 0; Anthrax LF inh2: 7

What do the screens show for `O=C1CC(c2ccccc2)CC2=C1CN(C1CCCCC1)CN2` (configuration not stated)?
Autofluor counter: 23766*; Vc quorum ag: -1; BoNT-F LC inh: -7; BoNT A protease: -3; Anthrax LF inh2: -7

Results for COc1ccc(C(O)c2ncc(-c3ccc4ccccc4c3)[nH]2)cc1F (configuration not stated) ?
Autofluor counter: 2995; Vc quorum ag: inactive; BoNT-F LC inh: -2; BoNT A protease: 0; Anthrax LF inh2: 4

Results for Cc1ccc(C(=O)O/N=C2\CC3CCC2(C)C3(C)C)cc1 (configuration not stated) ?
Autofluor counter: 21254*; Vc quorum ag: inactive; BoNT-F LC inh: 1; BoNT A protease: inconclusive; Anthrax LF inh2: -3; BJeLR viability: -7

Results for Cc1cc(C)c(-c2cc(C(F)(F)F)no2)c(=O)[nH]1 ?
Autofluor counter: 17034*; Vc quorum ag: 0; BoNT-F LC inh: -5; BoNT A protease: inconclusive; Anthrax LF inh2: 0; BJeLR viability: -4

How did Cc1cccc(C)c1OCC(=O)NCc1nnc(SCC(=O)NC2CCCCC2)n1C do in these assays?
Autofluor counter: 22773*; Vc quorum ag: 4; BoNT-F LC inh: -5; BoNT A protease: inconclusive; Anthrax LF inh2: -5; BJeLR viability: -2

How did c1ccc(-c2noc(CN3CCN(c4ccccc4)CC3)n2)cc1 do in these assays?
Autofluor counter: 5649; Vc quorum ag: 0; BoNT-F LC inh: 0; BoNT A protease: 0; Anthrax LF inh2: 1; BJeLR viability: 7

What do the screens show for `O=C(NC1CCCCC1)N1CCN(C2CCCCC2)CC1`?
Autofluor counter: 23605*; Vc quorum ag: inactive; BoNT-F LC inh: -3; BoNT A protease: -1; Anthrax LF inh2: -4; BJeLR viability: -8

How did COc1cccc(-c2cc(C(=O)Nc3cc(C)on3)no2)c1 do in these assays?
Autofluor counter: 22051*; Vc quorum ag: 1; BoNT-F LC inh: 2; BoNT A protease: 0; Anthrax LF inh2: 0; BJeLR viability: -5

How did Cc1ccc(/C(N)=N/OC(=O)CCC2CCCC2)cc1 do in these assays?
Autofluor counter: 3714; Vc quorum ag: 1; BoNT-F LC inh: -7; BoNT A protease: -1; Anthrax LF inh2: -10; BJeLR viability: 7

Results for COc1cccc(CCOC(=O)c2c(-c3ccsc3)oc3c2C(OC(C)=O)CCC3)c1 (configuration not stated) ?
Autofluor counter: 6144; BoNT-F LC inh: -1; BoNT A protease: 0; Anthrax LF inh2: -6

Results for CCOc1ccccc1C(=O)Nn1c(C2CCC2)nc2ccccc2c1=O ?
Autofluor counter: 11628; Vc quorum ag: -6; BoNT-F LC inh: 3; BoNT A protease: 1; Anthrax LF inh2: -2; BJeLR viability: 4

How did O=C(COc1ccc(F)cc1Br)NCc1ccccn1 do in these assays?
Autofluor counter: 3833; Vc quorum ag: 2; BoNT-F LC inh: 2; BoNT A protease: 0; Anthrax LF inh2: 3; BJeLR viability: -2

Results for COc1ccc(C2=Nn3c(nnc3-c3ccccn3)SC2)cc1 ?
Autofluor counter: 24133*; Vc quorum ag: 1; BoNT-F LC inh: -2; BoNT A protease: inconclusive; Anthrax LF inh2: -2; BJeLR viability: 8

How did CC(=O)NC(c1ccc(F)c(F)c1)c1nc(-c2cccc(C(C)C)c2)cs1 (configuration not stated) do in these assays?
Autofluor counter: 2954; Vc quorum ag: 1; BoNT-F LC inh: -4; BoNT A protease: 0; Anthrax LF inh2: -3
